Shown are actives, neighbours in structure and some others; about 11% of the full set was active somewhere.
VDR inh = blocks the human vitamin D receptor | P11473 | VDR-SRC2-3 peptide fluorescence polarization, 2 h | Potency, µM, hits mostly inhibitors | hit rate 0.93% among 400,000
Target sequence (P11473 whole entry, looked up): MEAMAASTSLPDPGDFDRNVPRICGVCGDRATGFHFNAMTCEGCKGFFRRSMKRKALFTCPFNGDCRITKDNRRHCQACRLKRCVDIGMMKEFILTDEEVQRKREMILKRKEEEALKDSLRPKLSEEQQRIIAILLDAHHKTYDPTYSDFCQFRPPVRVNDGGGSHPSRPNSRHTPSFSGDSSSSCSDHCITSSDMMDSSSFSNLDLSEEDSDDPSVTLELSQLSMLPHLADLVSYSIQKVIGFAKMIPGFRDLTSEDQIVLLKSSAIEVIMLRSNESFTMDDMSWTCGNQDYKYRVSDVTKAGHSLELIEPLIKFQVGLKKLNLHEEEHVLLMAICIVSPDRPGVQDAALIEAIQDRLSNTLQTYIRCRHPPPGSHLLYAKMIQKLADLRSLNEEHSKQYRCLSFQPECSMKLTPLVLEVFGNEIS
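After 23 nl compound addition and a short centrifugation, plates sat for 2 hours at ambient temperature; polarization of fluorescence then indicated loss of VDR binding to peptide SRC2-3.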
JMJD2A Tudor = blocks the human JMJD2A Tudor domain; Potency, µM (titrated, usually from 114 µM), hits mostly inhibitors; hit rate 4.4% among 390,000; AID 504339; AlphaScreen JMJD2A-Tudor / H3K4me3 peptide binding; O75164; note: nearly all actives have a fitted effect of over 50% in size
G9a inh = G9a (human) methyltransferase inhibition; AID 504332; G9a H3K9 monomethylation, AlphaScreen, 2 h; Potency, µM (titrated, usually from 102 µM), usual class: inhibitors; Q96KQ7; hit rate 8.8% among 350,000; note: nearly all actives have a fitted effect of over 75% in size
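Signal arises when biotinylated H3K9 peptide, once monomethylated, bridges streptavidin donor and antibody-captured acceptor beads. Enzyme at 20 nM was preincubated 15 min with test compounds; peptide 500 nM and SAM 20 uM then reacted for 2 h.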
BAZ2B block = BAZ2B (human) inhibition. Q9UIF8. AlphaScreen BAZ2B-H3K14Ac peptide displacement. Potency, µM (doses to about 114 µM), hits mostly inhibitors. hit rate 4.4% among 360,000. AID 504333; note: nearly all actives have a fitted effect of over 60% in size
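Multi-concentration screen (max 110 uM) measuring displacement of acetylated histone H3 peptide from BAZ2B by AlphaScreen, using 50 nM protein, 50 nM peptide and 10 ug/mL streptavidin donor plus Ni-chelate acceptor beads.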
PLK1 PBD block = inhibitors of human PLK1 polo-box domain binding; Plk1 PBD binding of FITC phosphopeptide, fluorescence polarization; Potency, µM, actives largely listed as inhibitors; hit rate 2.8% among 360,000; AID 720504; note: series mostly up to about 57 µM; nearly all actives have a fitted effect of over 65% in size
HP1b binding inh = blocks HP1-beta chromodomain binding to methylated histone tails. hit rate 0.56% among 390,000. Potency, µM (series often up to 114 µM), most hits filed as inhibitors. P83916. AlphaScreen HP1-beta / biotin-H3K9me3 peptide binding; note: nearly all actives have a fitted effect of over 70% in size
Target sequence (P83916 whole entry, looked up): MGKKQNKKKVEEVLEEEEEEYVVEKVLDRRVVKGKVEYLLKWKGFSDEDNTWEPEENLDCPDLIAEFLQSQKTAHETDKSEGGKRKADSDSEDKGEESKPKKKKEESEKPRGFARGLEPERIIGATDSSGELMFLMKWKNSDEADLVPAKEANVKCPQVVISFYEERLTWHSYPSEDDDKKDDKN
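HP1-beta protein (50 nM final) preincubated 30 min at room temperature with biotinylated H3(1-18)K9me3 peptide (50 nM) in PBS pH 7.4, 0.01% Tween-20, then compound added for 30 min. AlphaScreen streptavidin donor/nickel chelate acceptor beads (10 ug/mL final), 30 min dark, luminescence read.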
Large screens that a line does not name were inactive; ! = not active in a repeat. Calls come from the whole dose curve; as a rule, active = well fitted curve in the direction sought with a large enough effect; inconclusive = small, poorly fitted or top-dose-only effect, or another doubt; inactive = no such curve, though single readings can be large; an effect the other way counts as inactive or inconclusive.

CCOc1c(Br)cc(Br)cc1/C=C1\SC(N)=NC1=O	JMJD2A Tudor 25µM, BAZ2B block inconclusive (no result: G9a inh)
O=C(Nc1nnc(SCc2ccc(F)cc2)s1)c1ccccn1	JMJD2A Tudor 28µM, G9a inh 50µM, BAZ2B block 25µM
COc1cc(OC)cc(-c2sc3ccc(OC)cc3c2-c2ccc(OCCN3CCCCC3)cc2)c1	JMJD2A Tudor 20µM (no result: G9a inh, BAZ2B block)
CCN(CC)S(=O)(=O)c1cccc(C(=O)OCC(=O)N2CC(=O)Nc3ccccc32)c1	G9a inh 20µM
COc1ccc(OC)c(CCNC(=O)CCCC(=O)n2ncc3cc(C)ccc32)c1	none
Cc1cc(C)c2nc(N3CCN(C(=O)c4ccco4)CC3)sc2c1	BAZ2B block inconclusive
c1ccc2c(c1)CCN2CCN1CCc2ccccc21	G9a inh 3.5µM, BAZ2B block inconclusive
COc1cc(NC(=O)CN2CCCN(Cc3cccc(F)c3)S2(=O)=O)cc(OC)c1	none (no result: PLK1 PBD block)
CCC1CCCCN1C(=O)c1nn(-c2ccc(C)cc2)c(=O)c2c1c1ccccc1n2C (stereo not given)	none (no result: BAZ2B block, PLK1 PBD block)
COC(=O)c1cc(COC(=O)c2nc3nccc(C)n3n2)oc1C	G9a inh inconclusive
N/C(=N\OC(=O)c1ccc2ccccc2c1)c1ccccc1Cl	none
O=C(Nc1ccccc1N1CCCC1)C1CC(=O)N(Cc2ccccc2)C1 (stereo not given)	G9a inh inconclusive
O=c1c2ccccc2nc(COc2ccccc2)n1/N=C/c1ccco1	none
COc1ccccc1NC(=O)C(=O)NCC(c1ccco1)N1CCc2ccccc21 (stereo not given)	G9a inh inconclusive
COc1ccc(CC(=O)NC(C)c2nnc(SCC(=O)Nc3ccccc3)n2C)cc1 (stereo not given)	none
N#CN1CCC(N[S+](=O)([O-])c2cccc(F)c2)CC1	none (no result: VDR inh, G9a inh, BAZ2B block, PLK1 PBD block, HP1b binding inh)
COc1cccc(C(=O)Nc2cc(-c3cn4cccnc4n3)ccc2C)c1	G9a inh 32µM
Cc1ccc(S(=O)(=O)c2c(N)n(/N=C/c3ccco3)c3nc4ccccc4nc23)cc1	G9a inh inconclusive
COc1cccc(C(=O)O[C@H]2[C@H](C)NS(=O)(=O)[C@H]3C[C@@H]4C=C[C@]23O4)c1	none
COc1ccc(-c2cc(NCc3ccc(C)cc3)n3cnnc3n2)cc1	none (no result: PLK1 PBD block)
CCOc1ccc(NC(=O)CN2CCN(CC(=O)Nc3ccc(F)cc3)CC2)cc1	none
COc1ccc2[nH]c3c(c2c1)CCN1C(=O)C(CC(=O)NCc2cccc(C(F)(F)F)c2)C[C@H](C(=O)N2CCCCC2)[C@@]31CCc1ccccc1 (stereo not given in full)	none (no result: G9a inh, BAZ2B block)
CCOc1ccccc1NC(=O)COC(=O)c1c[nH]c2ccccc12	G9a inh 50.1µM
CCN(C(=O)Cn1nc(Cc2ccncc2)c2ccccc2c1=O)c1cccc(C(F)(F)F)c1	G9a inh inconclusive (no result: PLK1 PBD block)
O=C(CCCc1ccccc1)c1ccc2c(c1)OCCO2	none
CC(OC(=O)c1ccccn1)C(=O)Nc1ccc2c(c1)OCCO2 (stereo not given)	G9a inh inconclusive
O=C1c2ccccc2C(=O)N1CCN1CCc2ccccc21	JMJD2A Tudor inconclusive, G9a inh inconclusive, BAZ2B block 50µM
O=C1c2cccc3c([N+](=O)[O-])c(O)cc(c23)C(=O)N1Nc1ccccc1	VDR inh inconclusive, JMJD2A Tudor inconclusive, G9a inh 20µM, BAZ2B block inconclusive, PLK1 PBD block 27µM, HP1b binding inh inconclusive
O=C1N/C(=C/c2cccn2-c2ccc(F)cc2)C(=O)N1Cc1ccccc1	none
CCCCc1nc2cc(C(=O)N3CCCCC3CCNC(C)=O)ccc2o1 (stereo not given)	VDR inh inconclusive, JMJD2A Tudor inconclusive, G9a inh inconclusive, PLK1 PBD block 24µM
O=C(Nc1cccc(NC(=O)c2ccc3c(c2)OCO3)c1)c1ccccc1	BAZ2B block inconclusive
Clc1ccc(N=c2ssnc2Cl)nc1	VDR inh 5.6µM, PLK1 PBD block 0.95µM
CCCCNC(=O)c1nn(C)c2c1CSc1ccccc1-2	JMJD2A Tudor inconclusive, G9a inh 16µM, BAZ2B block inconclusive (no result: PLK1 PBD block)
CCOc1ccc2nc(N3CCC(C(=O)N4CCN(C(=O)c5ccco5)CC4)CC3)sc2c1	none
CCOC(=O)c1c(NC(=S)Nc2cccnc2)sc(C)c1C	G9a inh 44.7µM, BAZ2B block inconclusive, PLK1 PBD block inconclusive
C=CCn1c(SCc2csc(-c3ccc(Cl)cc3)n2)nnc1-c1ccccc1OC	G9a inh 71µM
Cc1ccc2sc(N(CCCN(C)C)C(=O)c3ccc(S(=O)(=O)N4CCCCCC4)cc3)nc2c1C	JMJD2A Tudor inconclusive, G9a inh 50µM, BAZ2B block inconclusive
CCCOc1ccc(C(=O)OCCN2CCCCC2)c(O)c1	none (no result: G9a inh, BAZ2B block)
Cc1ccc(N2CCN(C(=O)c3noc4c3COc3ccc(C)cc3-4)CC2)c(C)c1	none (no result: PLK1 PBD block)
COc1ccc(NC(=O)c2c(NC(=O)c3ccncc3)sc3c2CCC(C(C)(C)C)C3)cc1 (stereo not given)	G9a inh inconclusive (no result: PLK1 PBD block)
O=C1CCCC2=C1Sc1ccc(Cl)cc1N2	BAZ2B block inconclusive
O=C(Nc1ccc2c(c1)OCCO2)c1ccccc1F	PLK1 PBD block 3µM
COc1ccccc1NC(=O)C1CCN(S(=O)(=O)c2ccc3[nH]c4c(c3c2)CCCCC4)CC1	G9a inh 3.5µM (no result: PLK1 PBD block)
N=C(N)c1ccc(N)cc1	G9a inh 1µM!
C=CCn1c(C)cc(C(=O)COC(=O)c2ccc3c(c2)NC(=O)CS3)c1C	VDR inh inconclusive, JMJD2A Tudor inconclusive, G9a inh 20µM, BAZ2B block inconclusive, PLK1 PBD block inconclusive, HP1b binding inh inconclusive
COc1ccc(OC)c(CNC(=O)C2COc3ccccc3C2)c1 (stereo not given)	none (no result: PLK1 PBD block)
COc1ccccc1NC(=O)Nc1nc(C(C)(C)C)cs1	none
CCCCn1c(SCC(=O)NC2CC2)nc2ccccc2c1=O	none
O=C(Nc1ncccc1O)c1ccc2c(c1)OCCO2	JMJD2A Tudor 25.1µM, G9a inh 50.1µM, BAZ2B block 79.4µM
CCCNC(=S)N(Cc1ccccc1)Cc1nc2ccccc2c(=O)[nH]1	G9a inh 7.08µM
CC(=O)C1=C(O)C(=O)N(CC#N)C1c1cccs1 (stereo not given)	JMJD2A Tudor 79µM
CCOc1ccc(NCC(=O)N/N=C/C=C/c2ccccc2)cc1	JMJD2A Tudor inconclusive, G9a inh 11.2µM, BAZ2B block inconclusive
Cc1ccccc1Nc1c(-c2cccc(O)c2)nc2ccc(Br)cn12	none (no result: PLK1 PBD block)
Cc1nn(-c2ccccc2)c2c1C1(C(=O)N3c4c(cccc41)C(C)CC3(C)C)C(C#N)=C(N)O2 (stereo not given)	JMJD2A Tudor inconclusive, G9a inh 10µM, BAZ2B block inconclusive, PLK1 PBD block inconclusive
COc1ccccc1NC(=O)CSCc1ccc([N+](=O)[O-])cc1	none
COc1ccc(/C=C2\SC(N)=NC2=O)cc1	none
Cc1ccc(S(=O)(=O)N/N=C\c2cc([N+](=O)[O-])ccc2Cl)cc1	G9a inh 2.8µM
Cc1cccc(C)c1NC(=S)Nc1c(C)n(C)n(-c2ccccc2)c1=O	G9a inh 0.79µM

From PubChem BioAssay
